This is a sample that favours compounds with a hit; in the whole collection about 0.78% have one here.
BLM inh = qHTS Assay for Inhibitors of Bloom's syndrome helicase (BLM). Potency, µM (doses to about 56.1 µM), without a hit: at the top dose activity change, negative = inhibition, actives largely listed as inhibitors. 0.2% of 350,000 active. recombinant BLM DNA unwinding, fluorescence dequenching. RecQ-like DNA helicase BLM (Homo sapiens), P54132;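 also: plate controls were vehicle for no effect and no enzyme for full effect; nearly all actives have a fitted effect of over 35% in size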
RECQ1 inh = qHTS Assay for Inhibitors of RecQ-Like Dna Helicase 1 (RECQ1) | ATP-dependent DNA helicase Q1 (Homo sapiens), P46063 | RECQ1 DNA unwinding, red fluorescence kinetic read | Potency, µM (doses to about 57.3 µM), for the others: at the highest dose activity, negative = inhibition, most hits filed as inhibitors | 0.54% of 240,000 active | AID 2549, 2010;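 also: plate controls were vehicle for no effect and no enzyme for full effect; nearly all actives have a fitted effect of over 30% in size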
Target sequence (P46063 whole entry, looked up): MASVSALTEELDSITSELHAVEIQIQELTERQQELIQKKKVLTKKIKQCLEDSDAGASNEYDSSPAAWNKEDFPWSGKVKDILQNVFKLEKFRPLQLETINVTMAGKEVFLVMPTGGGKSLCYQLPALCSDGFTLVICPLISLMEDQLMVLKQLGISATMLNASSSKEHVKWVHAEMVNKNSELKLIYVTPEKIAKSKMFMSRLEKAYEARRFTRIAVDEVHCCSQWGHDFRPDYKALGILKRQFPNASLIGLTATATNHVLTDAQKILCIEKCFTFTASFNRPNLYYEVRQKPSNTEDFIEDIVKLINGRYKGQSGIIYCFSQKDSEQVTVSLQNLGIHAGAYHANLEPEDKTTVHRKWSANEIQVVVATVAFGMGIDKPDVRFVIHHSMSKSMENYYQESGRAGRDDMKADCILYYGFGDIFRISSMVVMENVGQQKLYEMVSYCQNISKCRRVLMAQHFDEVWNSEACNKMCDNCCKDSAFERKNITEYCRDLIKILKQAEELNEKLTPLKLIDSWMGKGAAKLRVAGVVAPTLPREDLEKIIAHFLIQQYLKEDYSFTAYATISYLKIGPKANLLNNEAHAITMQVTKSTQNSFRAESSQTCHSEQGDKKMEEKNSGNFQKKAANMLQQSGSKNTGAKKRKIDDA
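RECQ1T1 50 nM; forked duplex (20 bp + 30-nt ss tails) 200 nM, ATP 2 mM final; pH 8.0, 2 mM MgCl2, 2.5 ug/ml poly(dI-dC); 15 min compound preincubation; discontinuous kinetic read over 2 h at RT.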
APE1 inh = qHTS Assay for Inhibitors of the Human Apurinic/apyrimidinic Endonuclease 1 (APE1). DNA repair nuclease/redox regulator APEX1 (Homo sapiens), P27695. recombinant APE1, TAMRA/BHQ-2 abasic DNA cleavage fluorescence. Potency, µM (doses to about 65.8 µM), inactives show at the highest dose activity change, negative = inhibition, actives largely listed as inhibitors. 0.35% of 350,000 active;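 also: plate controls were vehicle for no effect and reference inhibitor for full effect; nearly all actives have a fitted effect of over 55% in size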
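Enzyme (0.75 nM final) and test compound are incubated 15 min at room temperature before adding 50 nM quenched THF abasic-site duplex. Cleavage dequenches TAMRA, followed at 525/598 nm over three reads one minute apart.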
L3MBTL1 inh = qHTS Assay for the Inhibitors of L3MBTL1; Lethal(3)malignant brain tumor-like protein 1 (Homo sapiens), Q9Y468; AlphaScreen L3MBTL1–H3K9me1 peptide binding; Potency, µM (series often up to 57.1 µM), without a hit: at the highest dose activity, negative = inhibition, most hits filed as inhibitors; 0.66% of 230,000 active; also: nearly all actives have a fitted effect of over 60% in size
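AlphaScreen assay: L3MBTL1 (50 nM final) was preincubated 30 min at room temperature with biotinylated H3(1-15)K9me1 peptide (75 nM final), then 30 min with library compounds; streptavidin donor and nickel chelate acceptor beads (10 ug/mL final) added, 30 min dark.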
Starred values were filed as active, the others as inactive; i = inactive; u = inconclusive; x = not tested or not shown; ! = a repeat was not active; [ ] = another dose, or the depositor's remark. Calls follow the shape of the dose curve; as a rule, active = well fitted curve in the direction sought with a large enough effect; inconclusive = small, poorly fitted or top-dose-only effect, or another doubt; inactive = no such curve, though single readings can be large; an effect the other way counts as inactive or inconclusive. Unless noted, % is scaled to controls: 0 for no effect and ±100 for the full control effect; potency is read from the fitted curve at half-maximal effect.

SMILES	BLM inh	RECQ1 inh	APE1 inh	L3MBTL1 inh
CCC(C)O (configuration not stated)	x	18%	15%	x
O=C(NCCc1ccc(Cl)cc1)c1ccc2c(c1)N(Cc1ccccc1)C(=O)CS2	-6%	x	x	x
O=C(N/N=C/c1cn(-c2cccs2)nc1-c1ccccc1)c1ccccc1Br	-7%	-9%	-9%	-6%
C[C@H]1c2cccc(O)c2C(O)=C2C(=O)[C@]3(O)C(O)=C(C(N)=O)C(=O)[C@@H](N(C)C)[C@@H]3[C@@H](O)[C@@H]21	-5%	u	u	x
O=c1cc(-c2c(O)c3ccccc3n(Cc3ccccc3)c2=O)[nH][nH]1	-13%	u	-3%	u
C/C(=N\Nc1ccc(Cl)c(C(=O)O)c1)c1ccc[nH]1	-3%	-13%	u	28µM*
Cc1[nH][nH]c(=O)c1C(c1ccc(-c2ccccc2C(=O)O)o1)c1c(C)[nH][nH]c1=O	u	i	u	32µM*
COC(=O)C1=C(C(=O)OC)[C@@H]2N(Cc3ccccc3)c3ccccc3[C@@]23C[C@@H](C(=O)OC)N(C(=O)NCc2ccccc2)C3=C1	-4%	4%	-6%	x
CCOC(=O)c1ccc2c(c1)C1C=CCC1C(C(=O)OCC)N2 (configuration not stated)	-23%	x	11%	u
CC1NC(=O)NC1CCCCCC(=O)NCCc1ccccc1 (configuration not stated)	1%	-14%	-4%	1.4µM*
CCOc1ccc(C(=O)CSc2nnc3ccccn23)cc1	1%	-8%	-5%	x
Cc1nc2ccccc2c(=O)n1/N=C/c1ccc2ccccc2c1O	-1%	0%	0%	32µM*
Cc1cccc(C)c1NC(=O)CN1C(=O)S/C(=C\c2cccn2C)C1=O	-2%	i	3%	11%
CCCCCCCCCCCCCC/C(C(=O)O)=C(\C)C(=O)O	4%	i	-2%	x
CCN(C(=O)CCS(=O)(=O)c1cc(Br)cc2c1N(C(=O)C1CC1)CC2)c1cccc(C)c1	1%	x	x	x
O=C(Nc1cccc(Cl)c1)OCC#CCCl	28µM*	28µM*	1.6µM*	x
COC(=O)c1cc(NS(=O)(=O)c2cc(Br)cc3c2N(C(C)=O)CC3)cc(C(=O)OC)c1	2%	x	x	x
Oc1cc(NCCc2cccnc2)cc2cccnc12	x	x	30%	28µM*
O=C(N/N=C/c1ccc(O)c2ncccc12)c1cccc(Br)c1	-9%	0%	-11%	7.9µM*
CN(C)[C@@H]1C(=O)C(C(=O)NCN2CCCC2)=C(O)[C@@]2(O)C(=O)C3=C(O)c4c(O)cccc4[C@@](C)(O)C3C[C@@H]12 (some centres not stated)	x	x	7.9µM*	x
Oc1ccc2c(c1)C1CCCC1(N1CCOCC1)O2 (configuration not stated)	-2%	-32%	u	32µM*
COC(=O)c1ccc(NC(=O)C(C)Sc2nc(=O)cc(N)n2CCc2ccccc2)cc1 (configuration not stated)	-6%	x	x	x
CCn1c(C)cc(/C=C2\NC(=O)N(CC(=O)Nc3ccc(F)cc3)C2=O)c1C	-4%	3%	31%	-23%
COc1ccccc1NCCC(=O)O	0%	i	4%	x
Cc1cccc(C)c1NC(=O)CCCCCC1NC(=O)NC1C (configuration not stated)	-2%	-14%	24%	x
SMILES	BLM inh	RECQ1 inh	APE1 inh	L3MBTL1 inh
O=C(c1ccc2nc(-c3ccco3)c(-c3ccco3)nc2c1)N1CCN(c2ccccc2)CC1	-16%	-7%	-10%	u
O=C(COC(=O)c1ccc(Cl)c(S(=O)(=O)N2CCCC2)c1)NCc1ccccc1	x	x	7.5µM*	-13%
CCCSc1nnc(NC(=O)CSc2sc3c(O)cc(=O)[nH]c3c2C#N)s1	22µM*	x	64%[12.4 µM]	x
COc1cc2c(cc1O)CCN[C@@]21CS[C@H]2c3c(OC(C)=O)c(C)c4c(c3C(COC1=O)N1C2C2c3c(cc(C)c(OC)c3O)CC([C@@H]1O)N2C)OCO4 (some centres not stated)	10µM*	x	x	x
O=[N+]([O-])c1cc(CN2CCOCC2)c2cccnc2c1O	0%	-8%	5%	1.3µM*
Oc1cccc(/C=N/NC(=S)NCCN2CCOCC2)c1O	-1%	13µM*	u	10µM*
CC1=C/C(=C(\c2cc(C)c(O)c(Br)c2)c2ccccc2S(=O)(=O)O)C=C(Br)C1=O	u	x	-41%	22µM*
C[n+]1cccc2cccc([O-])c21	25µM*	u	0%	28µM*
CCN1C(=O)[C@@H]2[C@H]3C(=CC[C@H]2C1=O)C(=O)[C@H]1OC1[C@H]3O (some centres not stated)	4%[12.4 µM]	18%[11.5 µM]	29%[12.4 µM]	x
Cn1c(-c2ccccc2)cc(=O)c2ccccc21	-1%	i	-5%	8%
O=C(c1cccc(-n2cccc2)c1)N1CCN(S(=O)(=O)c2ccccc2)CC1	x	x	1.5µM*	4.5µM*
O=C(Nc1nc(-c2ccccc2)cs1)C1COc2ccccc2O1 (configuration not stated)	-7%	-9%	4%	x
COCCCNc1nc2c(S(=O)(=O)c3ccc(C)c(C)c3)nnn2c2ccc(Cl)cc12	-2%	x	x	x
Cc1ccc(NC(=O)CN2C(=O)N/C(=C\c3cccn3-c3ccc([S+](N)(=O)[O-])cc3)C2=O)cc1	x	x	7%	x
CCn1c(SCC(=O)NCc2ccco2)nnc1-c1ccncc1	-3%	-7%	-9%	-10%
Oc1ccc(Cn2ccnc2)c2cccnc12	-2%	i	8%	1.6µM*
CCn1c(SCC(=O)N/N=C/C=C\c2ccco2)nc2ccccc21	u	u	u	32µM*
O=C1C(=O)c2ncccc2-c2cccnc21	16µM*	x	x	x
C=CCn1nc([N+](=O)[O-])nc1Sc1cccc2cccnc12	4%	-1%	-6%	28µM*
CC/C=C\C/C=C\C/C=C\CCCCCCCC(=O)O	u	1.8µM*!	-35%	u
Clc1cc2cccnc2c2ncccc12	x	x	-18%	10µM*
Cc1ccc(CNC(=O)CSc2ccc(-c3ccco3)nn2)cc1	7%	-2%	1%	-3%
O=C1C2=CC[C@H]3C(=O)N(C4CCCCC4)C(=O)[C@@H]3[C@@H]2[C@H](O)[C@@H]2O[C@H]12	4%[12.4 µM]	i[11.5 µM]	10%[12.4 µM]	x
c1ccc(N2N=C(c3cccs3)CC2c2ccco2)cc1 (configuration not stated)	-8%	u	-6%	166%
O=C(O)CSc1cc(NS(=O)(=O)c2ccc(Cl)cc2)c2ccccc2c1O	25µM*	x	60%	x
Cc1cccc(NC2=C/C(=N/S(=O)(=O)c3cccs3)c3ccccc3C2=O)c1	-12%	i	31%	1.6µM*
